# The full ranking holds about 140,000 sequences; the median of “enrichment ratio after two sorts for PhoP signalling” is about 0, and the highest 2% start at about 11. The full list was thinned out, with the highest values kept by preference.
# B1: PhoQ; a variant is named by its letters at X, in order, P23837 (parent)
# chain: MKKLLRLFFPLSLRVRFLLATAAVVLVLSLAYGMVALIGYSVSFDKTTFRLLRGESNLFYTLAKWENNKLHVELPENIDKQSPTMTLIYDENGQLLWAQRDVPWLMKMIQPDWLKSNGFHEIEADVNDTSLLLSGDHSIQQQLQEVREDDDDAEMTHSVAVNVYPATSRMPKLTIVVVDTIPVELKSSYMVWSWFIYVLSANLLLVIPLLWVAAWWSLRPIEALAKEVRELEEHNRELLNPATTRELTSLVRNLNRLLKSERERYDKYRTTLTDLTHSLKTPLXXLQXXLRSLRSEKMSVSDAEPVMLEQISRISQQIGYYLHRASMRGGTLLSRELHPVAPLLDNLTSALNKVYQRKGVNISLDISPEISFVGEQNDFVEVMGNVLDNACKYCLEFVEISARQTDEHLYIVVEDDGPGIPLSKREVIFDRGQRVDTLRPGQGVGLAVAREITEQYEGKIVAGESMLGGARMEVIFGRQHSAPKDE
# Variants of: B1
# Experiment: enrichment ratio after two sorts for PhoP signalling (ratio (wild type AVST 3.29)); higher = more functional
# Details: with PhoP (E. coli)
row,Variant,enrichment ratio
1,DFEW,≤ 0.25
2,DSVD,≤ 0.25
3,KHWM,≤ 0.25
4,VFFE,≤ 0.25
5,QDVC,≤ 0.25
6,AYPL,≤ 0.25
7,CSYH,≤ 0.25
8,FHNW,≤ 0.25
9,IIGT,≤ 0.25
10,SECK,≤ 0.25
11,SEYD,≤ 0.25
12,SEEL,≤ 0.25
13,SEDH,≤ 0.25
14,SECI,28.3
15,SECP,≤ 0.25
16,SECL,18.7
17,SEGD,1.88
18,NECL,≤ 0.25
19,SECS,20.4
20,SECA,19.7
21,SEAI,7.14
22,FMWQ,≤ 0.25
23,KFFK,≤ 0.25
24,EHGM,≤ 0.25
25,IQWT,≤ 0.25

row,Variant,enrichment ratio
1,KMGN,≤ 0.25
2,YTDA,≤ 0.25
3,VCDM,≤ 0.25
4,EGPQ,≤ 0.25
5,LCVP,≤ 0.25
6,SENE,≤ 0.25
7,SRCQ,1.15
8,IWCG,≤ 0.25
9,SECQ,11.4
10,FEGG,≤ 0.25
11,SENW,≤ 0.25
12,MECQ,≤ 0.25
13,STCG,9.46
14,QECG,23
15,SECE,15.4
16,MECG,9.16
17,FECG,30.4
18,DDMI,≤ 0.25
19,WKTT,≤ 0.25
20,EERG,≤ 0.25
21,WYHV,≤ 0.25
22,FLNY,≤ 0.25
23,SECV,24.5
24,FECS,19.8
25,SRCV,5.55

row,Variant,enrichment ratio
1,SRCG,≤ 0.25
2,SECG,13.7
3,FECI,3.72
4,SLCG,6.01
5,SEYV,5.27
6,FECA,≤ 0.25
7,MMWP,≤ 0.25
8,LWRR,≤ 0.25
9,YSRA,≤ 0.25
10,QHHS,≤ 0.25
11,DQIV,≤ 0.25
12,GEST,16.9
13,MNST,≤ 0.25
14,GESK,≤ 0.25
15,GNST,15.1
16,GIST,8.78
17,MEST,5.63
18,LNST,≤ 0.25
19,TNST,12.6
20,GVST,≤ 0.25
21,ARCL,4.81
22,GDEI,≤ 0.25
23,EMQY,≤ 0.25
24,PNEV,≤ 0.25
25,IGRG,≤ 0.25

row,Variant,enrichment ratio
1,IFWY,≤ 0.25
2,SWHL,0.549
3,HMCK,≤ 0.25
4,KQSF,≤ 0.25
5,CKAF,≤ 0.25
6,TTWG,12.2
7,CTDF,≤ 0.25
8,STWG,≤ 0.25
9,YTWG,≤ 0.25
10,TTSF,13.7
11,CKMF,38.2
12,TTDF,16.9
13,YTSF,≤ 0.25
14,CKFF,≤ 0.25
15,YTDF,≤ 0.25
16,HDWN,≤ 0.25
17,LGQF,≤ 0.25
18,TLMP,≤ 0.25
19,DGEM,≤ 0.25
20,EYIG,≤ 0.25
21,LWNR,≤ 0.25
22,GEFD,≤ 0.25
23,SQIR,≤ 0.25
24,MDDP,≤ 0.25
25,YTEL,≤ 0.25

row,Variant,enrichment ratio
1,TTYI,6.16
2,NVDF,≤ 0.25
3,TTPA,≤ 0.25
4,RIMF,≤ 0.25
5,QVDF,15.1
6,TTPS,≤ 0.25
7,TTMF,20.9
8,TTEL,16.6
9,TTHF,11.8
10,QVHF,0.315
11,THMF,9.68
12,PVYQ,≤ 0.25
13,GLRF,≤ 0.25
14,VHDP,≤ 0.25
15,NRQL,≤ 0.25
16,DQAF,≤ 0.25
17,KQIG,≤ 0.25
18,WLRY,≤ 0.25
19,TTAF,14
20,YTAF,≤ 0.25
21,THDF,11.6
22,GTQF,≤ 0.25
23,SHDF,≤ 0.25
24,YTWN,≤ 0.25
25,NHDF,≤ 0.25

row,Variant,enrichment ratio
1,TTQF,22.7
2,YTQF,≤ 0.25
3,LTAF,≤ 0.25
4,STWN,≤ 0.25
5,TTWN,15.1
6,RKCR,≤ 0.25
7,QNKW,≤ 0.25
8,YVTW,≤ 0.25
9,DWIG,≤ 0.25
10,ERDP,≤ 0.25
11,VGHC,≤ 0.25
12,NFWG,≤ 0.25
13,KTWY,≤ 0.25
14,KQSA,≤ 0.25
15,STGL,9.48
16,TTGL,12.3
17,KSYN,≤ 0.25
18,TTYN,12.5
19,TTSA,11.5
20,YTSA,≤ 0.25
21,WIYN,≤ 0.25
22,TTWI,9.7
23,YTWS,≤ 0.25
24,YTGL,≤ 0.25
25,TTWS,11.9

row,Variant,enrichment ratio
1,IEKA,≤ 0.25
2,RHPA,≤ 0.25
3,PCEP,≤ 0.25
4,MEYV,5.49
5,WFPG,≤ 0.25
6,TMFD,≤ 0.25
7,AHCM,9.33
8,THSS,8.94
9,AKKL,≤ 0.25
10,YGCL,2.74
11,YHQH,≤ 0.25
12,KSHN,≤ 0.25
13,CTMF,25.7
14,TTHN,15.7
15,WIMF,≤ 0.25
16,TTHI,11.5
17,YTMF,5.8
18,TTGF,17.1
19,YTHN,≤ 0.25
20,LTGF,≤ 0.25
21,NVHI,≤ 0.25
22,YTGF,≤ 0.25
23,YTHI,≤ 0.25
24,WRNH,≤ 0.25
25,PTGD,≤ 0.25

row,Variant,enrichment ratio
1,HQVK,≤ 0.25
2,VNRG,≤ 0.25
3,GRVA,≤ 0.25
4,FSSR,≤ 0.25
5,SFVK,≤ 0.25
6,IYPH,≤ 0.25
7,WNMY,≤ 0.25
8,WIMS,≤ 0.25
9,YTMS,≤ 0.25
10,MEMF,0.449
11,TTMS,26.8
12,PTMF,≤ 0.25
13,TKMF,11.5
14,GTYD,≤ 0.25
15,SAKT,≤ 0.25
16,FGAP,≤ 0.25
17,FCVG,≤ 0.25
18,RGTF,≤ 0.25
19,RISV,≤ 0.25
20,ADSV,4.14
21,TISV,12.8
22,VHSV,≤ 0.25
23,WISV,≤ 0.25
24,AISV,15.9

# From a collection of fitness landscapes (doi:10.1126/science.1257360)
